About 79,000 compounds went through this panel and 15% of them were active in at least one assay; those are over-represented in the sample as a whole. Calls of active or inactive are those of the source. Rule as the data show it: active = growth inhibition above about 70%; inactive = the rest.
Assays:
[1] = NCI Yeast Anticancer Drug Screen. Data for the rad52 strain (AID 147);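 also: 0% = growth of vehicle-treated control cultures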; conditions: S. cerevisiae rad52 mutant growth inhibition, active compounds read high
Procedure, shortened: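 The repair-mutant yeast strain was incubated with compounds, then growth was read and inhibition derived relative to vehicle.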

[2] = NCI Yeast Anticancer Drug Screen. Data for the wt1 strain (AID 149);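 also: 0% = growth of vehicle-treated wt1 cultures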; conditions: S. cerevisiae wt1 strain (SPY 50644) growth inhibition, active compounds read high
Procedure, shortened: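 Measured: growth of wt1 yeast under compound versus vehicle treatment, reported as inhibition.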

[3] = NCI Yeast Anticancer Drug Screen. Data for the rad50EPP+ strain (AID 151);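 also: 0% = growth of vehicle-treated control cultures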; conditions: S. cerevisiae rad50 mutant strain, active compounds read high
Procedure, shortened: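 Vehicle-normalised growth inhibition; rad50EPP+ yeast strain, altered in DNA damage repair, compound-treated.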

[4] = NCI Yeast Anticancer Drug Screen. Data for the mgt1 strain (AID 153); conditions: S. cerevisiae mgt1 mutant growth inhibition, active compounds read high
Procedure, shortened: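 Vehicle-normalized growth inhibition is determined in mgt1 yeast, a strain selected for a defined alteration in DNA repair or cell cycle control.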

[5] = NCI Yeast Anticancer Drug Screen. Data for the rad50 strain (AID 155);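 also: 0% = growth of vehicle-only cultures of the same strain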; conditions: S. cerevisiae rad50 strain growth inhibition, active compounds read high
Procedure, shortened: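 Growth of the mutant yeast was measured after compound exposure and referenced to vehicle-treated cultures.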

[6] = NCI Yeast Anticancer Drug Screen. Data for the mec2-1 strain (AID 157); conditions: S. cerevisiae mec2-1 strain, active compounds read high
Procedure, shortened: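 Mutant yeast (mec2-1) grown with compound; growth inhibition relative to vehicle control reported.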

[7] = NCI Yeast Anticancer Drug Screen. Data for the rad14 strain (AID 159);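 also: 0% = growth of vehicle-treated control cultures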; conditions: S. cerevisiae rad14 strain growth inhibition, active compounds read high
Procedure, shortened: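 Here, inhibition of yeast growth was measured after compound exposure, using a strain with a genetic defect in DNA damage repair and vehicle-treated cultures as the reference.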

[8] = NCI Yeast Anticancer Drug Screen. Data for the sgs1 mgt1 strain (AID 161);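 also: 0% = growth of cultures given vehicle only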; conditions: S. cerevisiae sgs1 mgt1 strain, active compounds read high
Procedure, shortened: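 Yeast cells carrying a defined DNA-repair defect were exposed to test compounds. Growth inhibition was measured relative to vehicle-treated controls.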

[9] = NCI Yeast Anticancer Drug Screen. Data for the CLN2oe strain (AID 163);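 also: 0% = growth of vehicle-only control cultures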; conditions: S. cerevisiae CLN2oe strain, active compounds read high
Procedure, shortened: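 Compounds are applied to yeast harbouring a defined cell-cycle control change; reduced growth compared with vehicle-treated controls gives the value.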

[10] = NCI Yeast Anticancer Drug Screen. Data for the bub3 strain (AID 167); conditions: S. cerevisiae bub3 mutant strain, active compounds read high
Procedure, shortened: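 Whole-cell yeast assay. The mutant strain was incubated with compounds, and growth inhibition was determined by comparison with vehicle-treated cells.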

[11] = NCI Yeast Anticancer Drug Screen. Data for the wt2 strain (AID 169);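 also: 0% = growth of vehicle-treated yeast cultures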; conditions: S. cerevisiae wt2 strain growth inhibition, active compounds read high
Procedure, shortened: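 Against vehicle-treated controls, the growth of yeast exposed to each compound was compared, and the inhibition was recorded.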

[12] = NCI Yeast Anticancer Drug Screen. Data for the mlh1 strain (AID 171);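 also: 0% = growth of vehicle-treated control cultures of the same strain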; conditions: S. cerevisiae mlh1 strain growth inhibition, active compounds read high
Procedure, shortened: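 Measured: yeast growth. Reference: vehicle-treated controls. Organism: strain with a defined alteration affecting DNA damage repair or cell cycle control, treated with compound.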

[13] = NCI Yeast Anticancer Drug Screen. Data for the sgs1 strain (AID 173);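 also: 0% = growth of vehicle-only control cultures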; conditions: S. cerevisiae sgs1 mutant, active compounds read high
Procedure, shortened: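 Each compound was added to cultures of the altered yeast strain. Growth was recorded, and inhibition was derived by comparison with vehicle controls.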

[14] = NCI Yeast Anticancer Drug Screen. Data for the mlh1 rad18 strain (AID 175); conditions: S. cerevisiae mlh1 rad18 strain growth inhibition, active compounds read high
Procedure, shortened: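 Genetically defined yeast (DNA repair-deficient) exposed to compounds; growth inhibition determined relative to vehicle.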

[15] = NCI Yeast Anticancer Drug Screen. Data for the rad18 strain (AID 177); conditions: S. cerevisiae rad18 mutant growth inhibition, active compounds read high
Procedure, shortened: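 Vehicle-treated cultures served as the baseline for scoring compound-induced growth inhibition in DNA-repair-mutant yeast.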

[16] = NCI Yeast Anticancer Drug Screen. Data for the cln2 rad14 strain (AID 165);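 also: 0% = growth equal to vehicle treated cultures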; conditions: S. cerevisiae cln2 rad14 strain, active compounds read high
Procedure, shortened: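 Readout is yeast growth inhibition versus vehicle-treated controls, using a strain with cln2 and rad14 alterations exposed to compound.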

[17] = at 5.0 µM (retest, dose inferred, filed as 0.5)
[18] = at 50.0 µM (retest, dose inferred, filed as 5.0)

Measured: growth inhibition

Cc1c(-c2ccccc2)[nH]c2ccccc12
inactive: [1]; at 1.2 µM -7% | [1]; at 3.7 µM -8% | [1]; at 11.0 µM -4% | [2]; at 1.2 µM -21% | [2]; at 3.7 µM -12% | [2]; at 11.0 µM -23% | [3]; at 1.2 µM -2% | [3]; at 3.7 µM 20% | [3]; at 11.0 µM 16% | [3]; at 33.0 µM 52% | [4]; at 1.2 µM -19% | [4]; at 3.7 µM -12% | [4]; at 11.0 µM -11% | [5]; at 1.2 µM -4% | [5]; at 3.7 µM -8% | [5]; [17] 33% | [5]; at 11.0 µM -12% | [6]; at 1.2 µM -2% | [6]; at 3.7 µM 8% | [6]; [17] 48% | [6]; at 11.0 µM -2% | [7]; at 1.2 µM -2% | [7]; at 3.7 µM 0% | [7]; at 11.0 µM 2% | [8]; [17] -1% | [9]; at 1.2 µM 5% | [9]; at 3.7 µM 3% | [9]; at 11.0 µM 1% | [10]; at 1.2 µM -6% | [10]; at 3.7 µM -7% | [10]; [17] 22% | [10]; at 11.0 µM -15% | [11]; at 1.2 µM 10% | [11]; at 3.7 µM 5% | [11]; at 11.0 µM 6% | [11]; at 33.0 µM 68% | [12]; at 1.2 µM 7% | [12]; at 3.7 µM 8% | [12]; at 11.0 µM 6% | [13]; at 1.2 µM 14% | [13]; at 3.7 µM 19% | [13]; at 11.0 µM 14% | [14]; [17] 38% | [15]; at 1.2 µM 3% | [15]; at 3.7 µM 5% | [15]; at 11.0 µM -9%
active: [1]; at 33.0 µM 94% | [1]; at 100.0 µM 99% | [2]; at 33.0 µM 92% | [2]; at 100.0 µM 98% | [3]; at 100.0 µM 98% | [4]; at 33.0 µM 95% | [4]; at 100.0 µM 98% | [5]; at 33.0 µM 95% | [5]; [18] 81% | [5]; at 50.0 µM 91.3% | [5]; at 100.0 µM 98% | [6]; at 33.0 µM 94% | [6]; [18] 85% | [6]; at 50.0 µM 92.5% | [6]; at 100.0 µM 98% | [7]; at 33.0 µM 95% | [7]; at 100.0 µM 98% | [8]; [18] 99% | [8]; at 50.0 µM 93.5% | [9]; at 33.0 µM 98% | [9]; at 100.0 µM 99% | [10]; at 33.0 µM 95% | [10]; [18] 98% | [10]; at 50.0 µM 91.8% | [10]; at 100.0 µM 98% | [11]; at 100.0 µM 99% | [12]; at 33.0 µM 96% | [12]; at 100.0 µM 98% | [13]; at 33.0 µM 97% | [13]; at 100.0 µM 100% | [14]; [18] 96% | [14]; at 50.0 µM 91.2% | [15]; at 33.0 µM 97% | [15]; at 100.0 µM 99%

C(=N/NC1=NCCN1)/c1c2ccccc2c(/C=N\NC2=NCCN2)c2ccccc12
inactive: [2]; at 1.2 µM -4% | [2]; at 3.7 µM 9% | [2]; at 11.0 µM 9% | [2]; at 33.0 µM 52% | [3]; at 1.2 µM 6% | [3]; at 3.7 µM 33% | [4]; at 1.2 µM -8% | [4]; at 3.7 µM -6% | [4]; at 11.0 µM 4% | [4]; at 33.0 µM 64% | [5]; at 1.2 µM 63% | [6]; at 1.2 µM 6% | [6]; at 3.7 µM 1% | [6]; [17] -13% | [6]; at 11.0 µM 20% | [7]; at 1.2 µM -9% | [7]; at 3.7 µM -25% | [7]; at 11.0 µM -3% | [7]; at 33.0 µM 67% | [8]; [17] -7% | [9]; at 1.2 µM -2% | [9]; at 3.7 µM -12% | [9]; at 11.0 µM 13% | [9]; at 33.0 µM 58% | [16]; [17] 7% | [16]; [18] 56% | [16]; at 50.0 µM 62.5% | [10]; at 1.2 µM -17% | [10]; at 3.7 µM -21% | [10]; [17] -35% | [10]; at 11.0 µM -17% | [10]; at 33.0 µM 58% | [11]; at 1.2 µM -4% | [11]; at 3.7 µM -6% | [11]; at 11.0 µM 11% | [12]; at 1.2 µM 11% | [12]; at 3.7 µM 16% | [12]; at 11.0 µM 21% | [14]; [17] -14% | [15]; at 1.2 µM -3% | [15]; at 3.7 µM -6% | [15]; at 11.0 µM 4%
active: [1]; at 1.2 µM 70% | [1]; at 3.7 µM 86% | [1]; at 11.0 µM 94% | [1]; at 33.0 µM 94% | [1]; at 100.0 µM 96% | [2]; at 100.0 µM 86% | [3]; at 11.0 µM 81% | [3]; at 33.0 µM 92% | [3]; at 100.0 µM 94% | [4]; at 100.0 µM 90% | [5]; at 3.7 µM 85% | [5]; [17] 74% | [5]; at 11.0 µM 93% | [5]; at 33.0 µM 94% | [5]; [18] 88% | [5]; at 50.0 µM 82.2% | [5]; at 100.0 µM 94% | [6]; at 33.0 µM 81% | [6]; [18] 80% | [6]; at 50.0 µM 83.6% | [6]; at 100.0 µM 90% | [7]; at 100.0 µM 89% | [8]; [18] 90% | [8]; at 50.0 µM 85.2% | [9]; at 100.0 µM 84% | [10]; [18] 83% | [10]; at 50.0 µM 79.7% | [10]; at 100.0 µM 88% | [11]; at 33.0 µM 79% | [11]; at 100.0 µM 86% | [12]; at 33.0 µM 73% | [12]; at 100.0 µM 90% | [14]; [18] 83% | [15]; at 33.0 µM 78% | [15]; at 100.0 µM 92%
